Source: ChEMBL document CHEMBL1961873, “Compounds: GSK PKIS; Assays: Nanosyn kinase panel” (2012)

Assays:
[1] = target: T1, Inhibitor of nuclear factor kappa-B kinase subunit epsilon (Homo sapiens) (UniProt Q14164); settings: at 1 µM;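 note: reported values are averaged percent inhibition figures against human IKKε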
T1 sequence (whole entry): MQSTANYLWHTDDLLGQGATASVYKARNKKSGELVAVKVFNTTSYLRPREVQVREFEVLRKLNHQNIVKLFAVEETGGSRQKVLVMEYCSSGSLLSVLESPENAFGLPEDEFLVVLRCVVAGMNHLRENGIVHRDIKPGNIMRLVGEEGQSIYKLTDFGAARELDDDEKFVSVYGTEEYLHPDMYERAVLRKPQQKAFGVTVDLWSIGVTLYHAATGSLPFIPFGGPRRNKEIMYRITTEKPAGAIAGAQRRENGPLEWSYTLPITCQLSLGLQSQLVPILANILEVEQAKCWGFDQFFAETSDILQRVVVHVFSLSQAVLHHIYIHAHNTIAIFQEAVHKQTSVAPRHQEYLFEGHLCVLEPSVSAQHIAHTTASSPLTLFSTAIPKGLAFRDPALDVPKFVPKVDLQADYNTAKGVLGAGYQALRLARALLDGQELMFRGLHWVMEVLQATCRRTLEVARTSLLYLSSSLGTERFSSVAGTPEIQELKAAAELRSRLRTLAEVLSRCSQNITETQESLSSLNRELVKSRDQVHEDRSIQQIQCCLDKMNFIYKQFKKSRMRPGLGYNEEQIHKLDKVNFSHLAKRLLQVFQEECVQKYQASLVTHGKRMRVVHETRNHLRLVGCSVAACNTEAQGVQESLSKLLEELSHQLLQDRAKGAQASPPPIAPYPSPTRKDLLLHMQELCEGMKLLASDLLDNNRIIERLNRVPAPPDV

[2] = target: T2, Serine/threonine-protein kinase Nek1 (Homo sapiens) (UniProt Q96PY6); settings: at 0.1 µM
T2 sequence (whole entry): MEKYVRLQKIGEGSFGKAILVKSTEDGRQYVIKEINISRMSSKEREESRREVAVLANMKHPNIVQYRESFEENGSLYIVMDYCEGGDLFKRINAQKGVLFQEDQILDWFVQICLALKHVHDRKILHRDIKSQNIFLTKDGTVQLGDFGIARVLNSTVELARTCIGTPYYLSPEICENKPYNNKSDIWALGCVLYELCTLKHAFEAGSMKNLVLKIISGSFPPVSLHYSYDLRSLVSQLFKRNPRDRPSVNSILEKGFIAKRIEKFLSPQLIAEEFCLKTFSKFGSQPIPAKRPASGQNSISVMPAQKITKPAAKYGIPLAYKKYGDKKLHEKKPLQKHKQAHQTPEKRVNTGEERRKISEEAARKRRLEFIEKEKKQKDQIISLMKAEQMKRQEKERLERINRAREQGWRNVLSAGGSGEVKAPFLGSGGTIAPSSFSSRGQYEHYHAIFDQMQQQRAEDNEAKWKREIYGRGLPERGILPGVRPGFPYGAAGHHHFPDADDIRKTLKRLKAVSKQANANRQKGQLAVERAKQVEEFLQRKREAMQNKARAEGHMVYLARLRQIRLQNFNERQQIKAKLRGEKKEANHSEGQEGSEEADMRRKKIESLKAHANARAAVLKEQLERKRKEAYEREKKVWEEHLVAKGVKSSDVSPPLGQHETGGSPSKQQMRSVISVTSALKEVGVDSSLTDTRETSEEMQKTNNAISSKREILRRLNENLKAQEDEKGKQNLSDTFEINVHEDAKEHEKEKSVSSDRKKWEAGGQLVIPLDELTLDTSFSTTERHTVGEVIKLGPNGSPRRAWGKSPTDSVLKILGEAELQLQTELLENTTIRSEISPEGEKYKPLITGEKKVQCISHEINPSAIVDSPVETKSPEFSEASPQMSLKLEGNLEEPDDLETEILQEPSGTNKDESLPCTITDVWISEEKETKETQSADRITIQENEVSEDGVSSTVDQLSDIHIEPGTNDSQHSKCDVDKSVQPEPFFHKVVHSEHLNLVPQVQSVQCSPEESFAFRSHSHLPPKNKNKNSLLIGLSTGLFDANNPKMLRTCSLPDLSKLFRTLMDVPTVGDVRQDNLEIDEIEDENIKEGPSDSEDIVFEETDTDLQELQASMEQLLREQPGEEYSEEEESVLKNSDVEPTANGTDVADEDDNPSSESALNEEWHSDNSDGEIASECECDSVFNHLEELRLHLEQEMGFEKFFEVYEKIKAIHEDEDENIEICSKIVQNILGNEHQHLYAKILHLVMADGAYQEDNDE

[3] = target: T2, Serine/threonine-protein kinase Nek1 (Homo sapiens); settings: at 1 µM
[4] = target: T3, Serine/threonine-protein kinase Nek2 (Homo sapiens) (UniProt P51955); settings: at 0.1 µM
T3 sequence (whole entry): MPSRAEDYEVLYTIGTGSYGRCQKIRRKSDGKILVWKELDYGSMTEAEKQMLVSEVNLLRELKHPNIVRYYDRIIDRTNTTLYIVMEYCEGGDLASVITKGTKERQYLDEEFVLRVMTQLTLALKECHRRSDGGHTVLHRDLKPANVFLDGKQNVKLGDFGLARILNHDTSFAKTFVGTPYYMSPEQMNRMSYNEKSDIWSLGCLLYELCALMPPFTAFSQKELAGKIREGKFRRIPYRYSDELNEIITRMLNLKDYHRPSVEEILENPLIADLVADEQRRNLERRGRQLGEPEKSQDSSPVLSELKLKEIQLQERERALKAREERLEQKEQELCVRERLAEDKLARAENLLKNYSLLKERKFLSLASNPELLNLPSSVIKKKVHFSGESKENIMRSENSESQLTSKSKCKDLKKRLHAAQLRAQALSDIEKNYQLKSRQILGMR

[5] = target: T3, Serine/threonine-protein kinase Nek2 (Homo sapiens); settings: at 1 µM
[6] = target: Serine/threonine-protein kinase Nek6 (Homo sapiens) (UniProt Q9HC98); settings: at 0.1 µM
Serine/threonine-protein kinase Nek6 (Homo sapiens), sequence (Q9HC98 whole entry): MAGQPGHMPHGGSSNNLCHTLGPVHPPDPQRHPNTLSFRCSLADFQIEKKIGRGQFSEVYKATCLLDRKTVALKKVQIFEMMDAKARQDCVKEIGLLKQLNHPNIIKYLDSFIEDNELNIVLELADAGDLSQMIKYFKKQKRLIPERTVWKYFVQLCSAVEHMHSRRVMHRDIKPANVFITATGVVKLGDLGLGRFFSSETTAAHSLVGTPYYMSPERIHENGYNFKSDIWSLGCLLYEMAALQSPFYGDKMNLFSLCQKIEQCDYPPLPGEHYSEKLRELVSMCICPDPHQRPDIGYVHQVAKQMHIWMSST

[7] = target: Serine/threonine-protein kinase Nek6 (Homo sapiens) (UniProt Q9HC98); settings: at 1 µM
[8] = target: Serine/threonine-protein kinase Nek7 (Homo sapiens) (UniProt Q8TDX7); settings: at 0.1 µM
Serine/threonine-protein kinase Nek7 (Homo sapiens), sequence (Q8TDX7 whole entry, looked up): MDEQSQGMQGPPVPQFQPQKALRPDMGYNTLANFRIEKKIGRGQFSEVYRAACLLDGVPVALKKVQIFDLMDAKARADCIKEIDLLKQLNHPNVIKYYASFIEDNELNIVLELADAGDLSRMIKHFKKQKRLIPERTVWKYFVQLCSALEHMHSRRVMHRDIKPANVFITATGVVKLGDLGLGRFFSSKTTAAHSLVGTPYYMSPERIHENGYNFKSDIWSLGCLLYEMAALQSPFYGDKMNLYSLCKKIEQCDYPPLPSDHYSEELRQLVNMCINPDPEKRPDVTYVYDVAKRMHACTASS

[9] = target: Serine/threonine-protein kinase Nek7 (Homo sapiens) (UniProt Q8TDX7); settings: at 1 µM
[10] = target: T4, Serine/threonine-protein kinase Nek9 (Homo sapiens) (UniProt Q8TD19); settings: at 0.1 µM
T4 sequence (whole entry): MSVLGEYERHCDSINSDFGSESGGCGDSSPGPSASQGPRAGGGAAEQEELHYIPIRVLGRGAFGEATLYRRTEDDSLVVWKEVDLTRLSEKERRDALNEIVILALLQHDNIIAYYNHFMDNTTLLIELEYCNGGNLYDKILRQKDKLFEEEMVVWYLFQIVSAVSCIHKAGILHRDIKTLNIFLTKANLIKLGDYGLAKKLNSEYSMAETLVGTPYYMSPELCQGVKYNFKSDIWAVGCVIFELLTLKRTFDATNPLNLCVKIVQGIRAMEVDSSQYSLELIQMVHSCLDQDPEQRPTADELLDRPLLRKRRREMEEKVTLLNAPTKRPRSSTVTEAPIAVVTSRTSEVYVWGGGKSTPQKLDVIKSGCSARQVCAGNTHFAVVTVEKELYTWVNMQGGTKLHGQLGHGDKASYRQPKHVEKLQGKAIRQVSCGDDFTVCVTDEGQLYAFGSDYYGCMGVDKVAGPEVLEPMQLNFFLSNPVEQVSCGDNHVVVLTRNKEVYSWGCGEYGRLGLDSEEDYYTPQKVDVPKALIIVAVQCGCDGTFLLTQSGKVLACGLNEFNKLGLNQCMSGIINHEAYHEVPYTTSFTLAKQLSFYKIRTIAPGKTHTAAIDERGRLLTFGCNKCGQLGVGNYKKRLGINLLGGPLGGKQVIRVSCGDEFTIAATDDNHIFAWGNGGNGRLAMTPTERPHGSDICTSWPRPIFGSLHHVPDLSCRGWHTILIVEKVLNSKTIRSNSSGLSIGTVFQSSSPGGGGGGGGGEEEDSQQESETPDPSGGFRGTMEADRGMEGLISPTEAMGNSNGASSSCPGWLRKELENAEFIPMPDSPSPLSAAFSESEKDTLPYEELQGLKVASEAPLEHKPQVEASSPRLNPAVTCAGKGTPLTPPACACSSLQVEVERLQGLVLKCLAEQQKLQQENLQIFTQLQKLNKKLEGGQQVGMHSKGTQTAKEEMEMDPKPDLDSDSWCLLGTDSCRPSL

[11] = target: T4, Serine/threonine-protein kinase Nek9 (Homo sapiens); settings: at 1 µM
[12] = target: Serine/threonine-protein kinase PLK1 (Homo sapiens) (UniProt P53350); settings: at 0.1 µM
Serine/threonine-protein kinase PLK1 (Homo sapiens), sequence (P53350 whole entry): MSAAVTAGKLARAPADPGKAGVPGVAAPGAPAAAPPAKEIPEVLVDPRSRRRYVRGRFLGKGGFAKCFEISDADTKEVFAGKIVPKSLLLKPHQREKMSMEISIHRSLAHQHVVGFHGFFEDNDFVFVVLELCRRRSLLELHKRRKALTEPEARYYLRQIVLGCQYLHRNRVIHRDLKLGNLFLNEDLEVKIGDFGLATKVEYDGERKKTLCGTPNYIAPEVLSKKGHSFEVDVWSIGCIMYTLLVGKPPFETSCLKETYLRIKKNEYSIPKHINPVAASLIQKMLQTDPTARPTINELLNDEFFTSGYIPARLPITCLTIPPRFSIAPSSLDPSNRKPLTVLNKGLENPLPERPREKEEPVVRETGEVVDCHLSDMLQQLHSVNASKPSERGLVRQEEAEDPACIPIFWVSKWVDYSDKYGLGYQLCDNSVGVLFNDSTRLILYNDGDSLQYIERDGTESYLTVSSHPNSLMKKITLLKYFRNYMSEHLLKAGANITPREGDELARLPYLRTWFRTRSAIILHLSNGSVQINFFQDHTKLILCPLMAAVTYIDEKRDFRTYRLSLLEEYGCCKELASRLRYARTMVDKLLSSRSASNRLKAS

[13] = target: Serine/threonine-protein kinase PLK1 (Homo sapiens) (UniProt P53350); settings: at 1 µM
[14] = target: T5, Dual specificity protein kinase TTK (Homo sapiens) (UniProt P33981); settings: at 0.1 µM
T5 sequence (whole entry): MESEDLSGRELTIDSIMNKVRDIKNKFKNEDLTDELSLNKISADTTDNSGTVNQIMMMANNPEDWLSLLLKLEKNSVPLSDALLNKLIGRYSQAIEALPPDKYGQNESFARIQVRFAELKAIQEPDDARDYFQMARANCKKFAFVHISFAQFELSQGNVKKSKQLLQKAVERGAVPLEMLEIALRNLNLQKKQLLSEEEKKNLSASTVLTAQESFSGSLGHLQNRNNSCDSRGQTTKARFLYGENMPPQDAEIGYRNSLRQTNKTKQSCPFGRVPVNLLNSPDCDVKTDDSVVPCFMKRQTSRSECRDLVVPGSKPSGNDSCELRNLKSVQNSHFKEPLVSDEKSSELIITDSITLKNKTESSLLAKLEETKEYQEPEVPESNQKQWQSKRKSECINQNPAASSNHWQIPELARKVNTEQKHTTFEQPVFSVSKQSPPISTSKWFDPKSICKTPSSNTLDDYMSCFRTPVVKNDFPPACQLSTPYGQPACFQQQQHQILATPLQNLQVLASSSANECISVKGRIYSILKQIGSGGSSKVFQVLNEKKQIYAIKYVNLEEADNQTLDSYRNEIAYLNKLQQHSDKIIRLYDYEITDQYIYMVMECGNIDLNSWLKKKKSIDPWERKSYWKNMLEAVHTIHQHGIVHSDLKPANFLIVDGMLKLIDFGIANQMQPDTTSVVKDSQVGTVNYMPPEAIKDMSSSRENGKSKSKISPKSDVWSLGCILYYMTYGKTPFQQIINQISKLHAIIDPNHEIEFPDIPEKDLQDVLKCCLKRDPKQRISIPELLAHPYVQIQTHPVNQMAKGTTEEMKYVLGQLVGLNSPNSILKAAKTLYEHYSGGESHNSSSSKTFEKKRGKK

[15] = tested on: T6, Receptor-type tyrosine-protein kinase FLT3 (Homo sapiens), P36888 [D835Y]; settings: at 1 µM
T6 sequence (whole entry): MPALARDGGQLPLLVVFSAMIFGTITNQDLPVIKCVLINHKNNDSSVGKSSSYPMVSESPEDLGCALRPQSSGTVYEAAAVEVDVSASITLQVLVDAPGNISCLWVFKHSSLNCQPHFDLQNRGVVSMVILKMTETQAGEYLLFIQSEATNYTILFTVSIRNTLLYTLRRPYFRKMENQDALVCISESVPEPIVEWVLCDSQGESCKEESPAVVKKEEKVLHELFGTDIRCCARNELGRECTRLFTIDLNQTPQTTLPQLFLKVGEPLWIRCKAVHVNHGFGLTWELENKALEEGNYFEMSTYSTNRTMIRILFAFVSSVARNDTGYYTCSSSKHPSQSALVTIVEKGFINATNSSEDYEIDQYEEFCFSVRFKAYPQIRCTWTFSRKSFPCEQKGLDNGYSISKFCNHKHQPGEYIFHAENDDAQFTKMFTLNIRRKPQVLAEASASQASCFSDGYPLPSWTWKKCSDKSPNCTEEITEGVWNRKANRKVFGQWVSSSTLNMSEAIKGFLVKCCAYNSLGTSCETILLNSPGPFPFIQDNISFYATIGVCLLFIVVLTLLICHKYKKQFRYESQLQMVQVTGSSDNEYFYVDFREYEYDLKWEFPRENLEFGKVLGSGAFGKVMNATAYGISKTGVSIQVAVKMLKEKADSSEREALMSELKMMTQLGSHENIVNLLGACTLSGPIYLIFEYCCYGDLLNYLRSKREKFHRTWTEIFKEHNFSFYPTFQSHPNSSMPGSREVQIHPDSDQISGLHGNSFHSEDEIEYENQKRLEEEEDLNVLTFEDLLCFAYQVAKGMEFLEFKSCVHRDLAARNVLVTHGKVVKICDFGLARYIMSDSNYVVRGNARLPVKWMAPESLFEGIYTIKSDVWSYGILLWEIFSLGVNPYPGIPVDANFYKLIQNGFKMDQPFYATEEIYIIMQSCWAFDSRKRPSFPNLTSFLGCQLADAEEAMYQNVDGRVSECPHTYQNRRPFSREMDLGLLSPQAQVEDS

[16] = target: Vascular endothelial growth factor receptor 3 (Homo sapiens) (UniProt P35916); settings: at 0.1 µM
Vascular endothelial growth factor receptor 3 (Homo sapiens), sequence (P35916 whole entry): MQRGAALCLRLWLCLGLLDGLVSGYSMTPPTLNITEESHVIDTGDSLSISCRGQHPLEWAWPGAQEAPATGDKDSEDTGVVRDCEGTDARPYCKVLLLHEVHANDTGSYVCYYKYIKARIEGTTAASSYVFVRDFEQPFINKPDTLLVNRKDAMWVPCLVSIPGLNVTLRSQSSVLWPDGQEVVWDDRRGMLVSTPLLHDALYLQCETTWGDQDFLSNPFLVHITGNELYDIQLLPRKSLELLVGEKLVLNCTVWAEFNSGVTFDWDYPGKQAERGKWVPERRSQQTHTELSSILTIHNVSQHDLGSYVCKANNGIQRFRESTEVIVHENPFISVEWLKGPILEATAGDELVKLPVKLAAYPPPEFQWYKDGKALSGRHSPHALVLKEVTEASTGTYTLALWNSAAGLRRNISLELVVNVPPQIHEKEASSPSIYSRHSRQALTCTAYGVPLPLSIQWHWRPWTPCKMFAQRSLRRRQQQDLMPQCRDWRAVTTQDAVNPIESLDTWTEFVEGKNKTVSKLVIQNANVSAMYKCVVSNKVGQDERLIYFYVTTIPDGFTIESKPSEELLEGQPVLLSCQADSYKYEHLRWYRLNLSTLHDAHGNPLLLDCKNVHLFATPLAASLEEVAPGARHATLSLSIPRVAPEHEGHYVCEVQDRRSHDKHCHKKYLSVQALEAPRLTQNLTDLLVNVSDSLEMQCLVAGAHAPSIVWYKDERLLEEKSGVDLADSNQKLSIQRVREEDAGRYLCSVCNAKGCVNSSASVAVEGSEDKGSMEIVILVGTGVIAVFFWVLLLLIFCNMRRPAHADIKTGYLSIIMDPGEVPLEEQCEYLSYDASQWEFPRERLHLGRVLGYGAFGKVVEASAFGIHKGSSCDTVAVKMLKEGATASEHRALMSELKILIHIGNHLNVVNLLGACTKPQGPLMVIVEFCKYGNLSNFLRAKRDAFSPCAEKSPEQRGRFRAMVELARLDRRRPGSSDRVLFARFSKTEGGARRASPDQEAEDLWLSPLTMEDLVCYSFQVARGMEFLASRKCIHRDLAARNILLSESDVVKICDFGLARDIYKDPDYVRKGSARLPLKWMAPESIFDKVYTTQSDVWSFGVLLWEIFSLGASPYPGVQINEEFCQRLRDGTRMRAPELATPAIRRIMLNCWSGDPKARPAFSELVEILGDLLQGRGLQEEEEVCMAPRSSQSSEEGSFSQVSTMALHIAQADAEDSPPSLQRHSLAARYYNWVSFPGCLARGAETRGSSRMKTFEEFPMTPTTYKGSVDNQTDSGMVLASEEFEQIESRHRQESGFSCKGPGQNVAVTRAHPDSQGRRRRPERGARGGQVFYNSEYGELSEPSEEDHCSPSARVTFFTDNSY

[17] = target: Vascular endothelial growth factor receptor 3 (Homo sapiens) (UniProt P35916); settings: at 1 µM
[18] = target: Macrophage colony-stimulating factor 1 receptor (Homo sapiens) (UniProt P07333); settings: at 0.1 µM
Macrophage colony-stimulating factor 1 receptor (Homo sapiens), sequence (P07333 whole entry): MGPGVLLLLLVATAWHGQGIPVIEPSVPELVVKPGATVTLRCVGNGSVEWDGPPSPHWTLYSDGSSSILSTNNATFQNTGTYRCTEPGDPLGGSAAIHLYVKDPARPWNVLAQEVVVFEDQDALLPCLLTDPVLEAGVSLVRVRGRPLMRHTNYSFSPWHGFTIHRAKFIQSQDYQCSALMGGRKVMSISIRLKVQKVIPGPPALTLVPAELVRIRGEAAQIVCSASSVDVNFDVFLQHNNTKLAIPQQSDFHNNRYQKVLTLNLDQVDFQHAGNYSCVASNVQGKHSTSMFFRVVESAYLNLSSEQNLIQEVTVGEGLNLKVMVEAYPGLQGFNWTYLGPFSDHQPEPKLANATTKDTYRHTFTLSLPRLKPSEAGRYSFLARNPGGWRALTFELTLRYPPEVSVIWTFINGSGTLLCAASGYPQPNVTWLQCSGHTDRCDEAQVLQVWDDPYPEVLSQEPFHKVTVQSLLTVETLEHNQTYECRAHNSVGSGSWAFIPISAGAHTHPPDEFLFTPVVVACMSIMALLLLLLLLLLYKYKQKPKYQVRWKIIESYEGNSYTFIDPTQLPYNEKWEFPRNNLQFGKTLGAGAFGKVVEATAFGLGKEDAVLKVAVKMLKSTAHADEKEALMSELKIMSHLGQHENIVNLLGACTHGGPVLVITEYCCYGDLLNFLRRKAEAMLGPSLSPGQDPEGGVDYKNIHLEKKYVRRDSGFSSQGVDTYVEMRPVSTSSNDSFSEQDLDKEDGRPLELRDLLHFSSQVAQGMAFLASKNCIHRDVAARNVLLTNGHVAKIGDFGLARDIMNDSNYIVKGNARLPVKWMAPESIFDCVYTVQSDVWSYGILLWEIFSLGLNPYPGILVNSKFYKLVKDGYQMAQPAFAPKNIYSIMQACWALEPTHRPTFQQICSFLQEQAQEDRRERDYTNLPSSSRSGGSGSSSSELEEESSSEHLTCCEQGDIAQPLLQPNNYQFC

[19] = target: Macrophage colony-stimulating factor 1 receptor (Homo sapiens) (UniProt P07333); settings: at 1 µM
[20] = target: Tyrosine-protein kinase Fyn (Homo sapiens) (UniProt P06241); settings: at 0.1 µM
Tyrosine-protein kinase Fyn (Homo sapiens), sequence (P06241 2-537 limits assumed): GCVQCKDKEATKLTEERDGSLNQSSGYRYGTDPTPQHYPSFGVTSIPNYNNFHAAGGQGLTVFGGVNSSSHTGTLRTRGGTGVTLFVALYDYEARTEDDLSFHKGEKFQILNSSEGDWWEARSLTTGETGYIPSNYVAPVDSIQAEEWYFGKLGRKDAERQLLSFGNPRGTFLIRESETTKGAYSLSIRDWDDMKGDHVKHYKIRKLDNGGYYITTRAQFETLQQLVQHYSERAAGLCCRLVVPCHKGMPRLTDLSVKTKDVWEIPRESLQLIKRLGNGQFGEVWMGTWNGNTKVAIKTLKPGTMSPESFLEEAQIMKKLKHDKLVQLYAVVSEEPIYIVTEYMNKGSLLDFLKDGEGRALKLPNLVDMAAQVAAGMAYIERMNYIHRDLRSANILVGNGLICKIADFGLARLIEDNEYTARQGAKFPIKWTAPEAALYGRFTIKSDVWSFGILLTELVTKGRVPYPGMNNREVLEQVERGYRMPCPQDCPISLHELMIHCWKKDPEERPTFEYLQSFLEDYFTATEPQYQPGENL

## Nc1nc(-c2ccc(F)cc2)c(-c2ccc3ncccc3n2)s1
[1]
  inhibition: 7.4%
[2]
  inhibition: 2.04%
[3]
  inhibition: 36%
[4]
  inhibition: 4.57%
[5]
  inhibition: 6.71%
[6]
  inhibition: 2.87%
[7]
  inhibition: 5.03%
[8]
  inhibition: 3.03%
[9]
  inhibition: 3.14%
[10]
  inhibition: 11.5%
[11]
  inhibition: 11.1%
[12]
  inhibition: 3.57%
[13]
  inhibition: 6.9%
[14]
  inhibition: 9.86%
[15]
  inhibition: 6.56%
[16]
  inhibition: 4.58%
[17]
  inhibition: 11.6%
[18]
  inhibition: 3.44%
[19]
  inhibition: 7.59%
[20]
  inhibition: 2.8%
